Assay results from the supplement of paper PMC12669032.

What was measured:
Assay in all cases: growth AUC relative to DMSO control (median of replicates) (fraction); higher = more growth (less inhibition), active = hit call of the paper
Settings in all cases: 20 µM; 24 h;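 active = AUC reduced over 20% with Padj below 0.05 in at least 2 of 3 replicates; inactive = otherwise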
[1] = tested on: Akkermansia muciniphila
Method in brief: (§1)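 Three biological replicates, each grown on a separate day, were combined as a median for every value. In each, a gut bacterial monoculture in mGAM started at OD600 0.05 and grew anaerobically at 37 °C with 20 µM compound (1% DMSO), with OD600 read hourly over 24 h. Area under the growth curve was normalised against the plate median of solvent-only wells, or against row and column medians on the industrial chemical plate, after the minimum OD was set to 0.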

[2] = tested on: Bacteroides caccae
Method in brief: as §1

[3] = tested on: Bacteroides clarus
Method in brief: as §1

[4] = tested on: Bacteroides dorei
Method in brief: as §1

[5] = tested on: Bacteroides stercoris
Method in brief: as §1

[6] = tested on: Bacteroides thetaiotaomicron
Method in brief: as §1

[7] = tested on: Bacteroides uniformis
Method in brief: as §1

[8] = tested on: Bifidobacterium longum subsp. longum
Method in brief: as §1

[9] = tested on: Clostridium difficile
Method in brief: as §1

[10] = tested on: Collinsella aerofaciens
Method in brief: as §1

[11] = tested on: Coprococcus comes
Method in brief: as §1

[12] = tested on: Escherichia coli ED1a
Method in brief: as §1

[13] = tested on: Escherichia coli IAI1
Method in brief: as §1

[14] = tested on: Eubacterium rectale
Method in brief: as §1

[15] = tested on: Fusobacterium nucleatum subsp. animalis
Method in brief: as §1

[16] = tested on: Lactobacillus gasseri
Method in brief: as §1

[17] = tested on: Lactobacillus paracasei
Method in brief: as §1

[18] = tested on: Odoribacter splanchnicus
Method in brief: as §1

[19] = tested on: Parabacteroides distasonis
Method in brief: as §1

[20] = tested on: Parabacteroides merdae
Method in brief: as §1

Measured: growth AUC

CCCCC(CC)COC(=O)COc1ccc(Cl)cc1C (stereo not given)
inactive: [1] 1.15 | [2] 0.995 | [3] 0.997 | [4] 0.977 | [5] 0.983 | [6] 0.987 | [7] 0.943 | [8] 0.986 | [9] 0.979 | [10] 0.907 | [11] 1.03 | [12] 0.981 | [13] 1.01 | [14] 1.05 | [15] 0.989 | [16] 0.828 | [17] 0.962 | [18] 0.934 | [19] 0.923 | [20] 0.937

O=S(=O)(Cc1ccc(Cl)cc1)c1ccc(Cl)cc1
inactive: [1] 0.848 | [2] 1 | [3] 0.981 | [4] 1.02 | [5] 1.12 | [6] 0.963 | [7] 0.997 | [8] 1.03 | [9] 1.01 | [10] 1.01 | [11] 0.978 | [12] 0.97 | [13] 1.02 | [14] 1.02 | [15] 0.977 | [16] 1.04 | [17] 1.03 | [18] 0.995 | [19] 1 | [20] 0.98

c1ccc2cc3c(ccc4ccccc43)cc2c1
inactive: [1] 1.01 | [2] 0.994 | [3] 1 | [4] 0.993 | [5] 0.994 | [6] 1.01 | [7] 1.01 | [8] 0.962 | [9] 0.992 | [10] 1 | [11] 1 | [12] 0.999 | [13] 0.994 | [14] 1.08 | [15] 1.01 | [16] 0.969 | [17] 1 | [18] 0.992 | [19] 0.961 | [20] 0.995

Clc1ccc(Sc2cc(Cl)c(Cl)cc2Cl)cc1
inactive: [1] 1.05 | [2] 0.943 | [3] 0.993 | [4] 1.04 | [5] 0.985 | [6] 0.98 | [7] 0.984 | [8] 0.986 | [9] 1 | [10] 0.936 | [11] 0.964 | [12] 0.972 | [13] 0.984 | [14] 0.943 | [15] 1.04 | [16] 0.86 | [17] 1.05 | [18] 1.1 | [19] 1.01 | [20] 0.976

CCC(C)c1cc([N+](=O)[O-])cc([N+](=O)[O-])c1OC(=O)OC(C)C (stereo not given)
inactive: [1] 1.05 | [2] 0.909 | [3] 0.81 | [4] 0.892 | [6] 0.875 | [7] 0.881 | [8] 0.959 | [9] 0.945 | [10] 0.915 | [11] 0.867 | [12] 0.911 | [13] 0.929 | [14] 1.02 | [16] 0.859 | [17] 0.951 | [18] 1.09 | [19] 0.979 | [20] 0.929
active: [5] 0.294 | [15] 0.611

COc1cccc(N(C)C(=S)Oc2cccc(C(C)(C)C)c2)n1
inactive: [1] 0.871 | [2] 0.93 | [3] 0.921 | [4] 1.06 | [5] 0.839 | [6] 1.01 | [7] 1.01 | [8] 0.895 | [9] 1.09 | [10] 0.97 | [11] 0.954 | [12] 0.997 | [13] 0.982 | [14] 0.896 | [15] 0.971 | [16] 1.06 | [17] 0.707 | [18] 1.11 | [19] 0.951 | [20] 0.933

COc1cc(OC)c(Cl)cc1N
inactive: [1] 0.954 | [2] 0.994 | [3] 0.995 | [4] 1.02 | [5] 1.09 | [6] 1.01 | [7] 1.01 | [8] 0.912 | [9] 1.01 | [10] 1.03 | [11] 1.03 | [12] 1 | [13] 1.01 | [14] 1.03 | [15] 1.14 | [16] 0.969 | [17] 1.04 | [18] 1.04 | [19] 1.02 | [20] 1.04

Br[C@@H]1CC[C@@H](Br)[C@@H](Br)CC[C@H](Br)[C@H](Br)CC[C@H]1Br
inactive: [1] 1.04 | [2] 0.941 | [3] 1 | [4] 0.985 | [5] 1 | [6] 0.978 | [7] 0.977 | [8] 0.979 | [9] 1 | [10] 0.815 | [11] 0.975 | [12] 0.944 | [13] 0.968 | [14] 1.08 | [15] 1.03 | [16] 0.91 | [17] 0.872 | [18] 0.992 | [19] 0.825 | [20] 1

CCCCCCCCOC(=O)COc1cc(Cl)c(Cl)cc1Cl
inactive: [1] 1.05 | [2] 0.98 | [3] 1 | [4] 0.968 | [5] 1.11 | [6] 1.01 | [7] 0.982 | [8] 0.97 | [9] 1.02 | [10] 0.94 | [11] 0.946 | [12] 1.02 | [13] 1.01 | [14] 0.995 | [15] 1.02 | [16] 0.977 | [17] 1.11 | [18] 1.08 | [19] 1.03 | [20] 1.01

COC(=O)C(C)Oc1ccc(Oc2ccc(C(F)(F)F)cn2)cc1 (stereo not given)
inactive: [1] 1.14 | [2] 0.979 | [3] 0.992 | [4] 0.948 | [5] 1.23 | [6] 0.965 | [7] 0.968 | [8] 1.02 | [9] 1.01 | [10] 0.979 | [11] 0.977 | [12] 1.02 | [13] 1.02 | [14] 1.06 | [15] 1.12 | [16] 0.958 | [17] 0.98 | [18] 1.02 | [19] 0.821 | [20] 0.963

COc1nc(N)nc(NC(C)(C)C)n1
inactive: [1] 1.01 | [2] 0.996 | [3] 0.965 | [4] 1.03 | [5] 0.967 | [6] 1.01 | [7] 1 | [8] 1.01 | [9] 0.98 | [10] 0.959 | [11] 1.03 | [12] 1 | [13] 0.98 | [14] 0.976 | [15] 0.964 | [16] 0.933 | [17] 1.02 | [18] 1.07 | [19] 1 | [20] 1.02

CN(C)C(=O)c1cccnc1S(N)(=O)=O
inactive: [1] 1.05 | [2] 1.01 | [3] 1.04 | [4] 1.03 | [5] 1.01 | [6] 0.988 | [7] 1.04 | [8] 1.02 | [9] 1.05 | [10] 1.01 | [11] 1.03 | [12] 1.05 | [13] 1.04 | [14] 1.02 | [15] 1.02 | [16] 1.06 | [17] 1.04 | [18] 1.02 | [19] 1.01 | [20] 1

CCN(CC)C(=O)c1cccc(C)c1
inactive: [1] 1.03 | [2] 0.985 | [3] 1.03 | [4] 1.05 | [5] 1.05 | [6] 0.975 | [7] 0.998 | [8] 1.02 | [9] 0.982 | [10] 0.952 | [11] 0.974 | [12] 1 | [13] 1.01 | [14] 1.06 | [15] 1.04 | [16] 0.966 | [17] 0.977 | [18] 1.13 | [19] 1.01 | [20] 1.04

O.O=C(Nc1ccc(Cl)c(Cl)c1)Nc1cc(Cl)ccc1Oc1ccc(Cl)cc1S(=O)(=O)[O-].[Na+]
inactive: [1] 1.16 | [2] 0.906 | [4] 0.908 | [8] 0.912 | [9] 0.829 | [11] 0.823 | [12] 1.06 | [13] 1.03 | [14] 0.886 | [15] 0.691 | [17] 0.906 | [20] 0.861
active: [3] 0.22 | [5] 0.0107 | [6] 0.329 | [7] 0.00911 | [10] 0.619 | [16] 0.0949 | [18] 0.0102 | [19] 0.494

CCOC(=O)c1ccc(O)cc1
inactive: [1] 1.17 | [2] 0.967 | [3] 1.01 | [4] 0.842 | [5] 0.993 | [6] 0.991 | [7] 1 | [8] 1.02 | [9] 1.01 | [10] 1 | [11] 1 | [12] 0.974 | [13] 0.969 | [14] 1.07 | [15] 1.05 | [16] 0.822 | [17] 0.978 | [18] 0.988 | [19] 0.893 | [20] 0.976

CSC(=O)c1cccc2nnsc12
inactive: [1] 0.851 | [2] 1.04 | [3] 0.997 | [4] 0.978 | [5] 1.07 | [6] 0.961 | [7] 1 | [8] 1.04 | [9] 1 | [10] 1.01 | [11] 1.01 | [12] 0.994 | [13] 0.981 | [14] 1.03 | [15] 1.12 | [16] 0.934 | [17] 0.953 | [18] 1.01 | [19] 0.921 | [20] 1.01

CC(C)c1nn(C(=O)NC(C)(C)C)c(=O)n1N
inactive: [1] 0.95 | [2] 1.04 | [3] 0.976 | [4] 1.02 | [5] 1.08 | [6] 0.976 | [7] 1 | [8] 0.999 | [9] 1 | [10] 1.05 | [11] 1.02 | [12] 1.02 | [13] 1.02 | [14] 0.971 | [15] 0.994 | [16] 1.07 | [17] 1.02 | [18] 1 | [19] 1 | [20] 1.02
